Source: the OligoGym collection

biological target: ALDH1A3; test: pooled miR-30 sensor sort-seq; sequence = guide strand; settings: shRNA
Note: reference of the scale not given here.

In order of rising sensor-assay potency score (higher = more potent):
1. TAGCAGTTGATCCAGACCGTTC  -1.2
2. TAGTCGGTGCTATTCGCTCTTT  -0.888
3. TTTTGTCGAACTGCTTTTGATC  -0.787
4. TTTCTTGGCATACTCCACGCTC  -0.65
5. TTTTGAACTTCAGTATTGGTTG  -0.527
6. TTGGTTGAAGAACACTCCCTGA  -0.48
7. TCATTGTTGATAAATATCTTGG  -0.45
8. TTTTTGTGAACACGGCTGCTGT  -0.433
9. TTTCCTGACATTTTAAAGCCAC  -0.397
10. TTCGATACTTTTGAACTTCAGT  -0.228
11. TTCCACTTCACATATTTGCTCC  -0.153
12. TTTATCACTTCTTCGATACTTT  -0.132
13. ATTGTTGATAAATATCTTGGTG  -0.0591
14. ATAAATATCTTGGTGAACTTGA  -0.0326
15. TTCTGTTTTGACATCGAAGGGG  0.0292
16. TAAGATTTTGTCGAACTGCTTT  0.131
17. TTGTTGATAAATATCTTGGTGA  0.169
18. TCTGTTTTGACATCGAAGGGGT  0.173
19. TTCTTCGATACTTTTGAACTTC  0.188
20. TATCTTGGTGAACTTGACCTCC  0.362

biological target: ALDH9A1; test: as above; settings: shRNA

In order of falling sensor-assay potency score (higher = more potent):
1. TTGATTAGTATCTACAAGGCAC  0.363
2. TAGATTTCCTCTATCGCAGTAG  0.289
3. TTAATTTGGGATCTTCAGGTAC  0.221
4. TAATACACAAGGTCTCATGTAA  0.189
5. TATAACCAAACGATCCACCTGG  0.155
6. TAACACTTTAGCACCCTGCTCC  0.132
7. TAACATTCAGTTGTACTGCCTC  -0.0109
8. TTCTCTAGAAGTATGTTACTGG  -0.159
9. TTAAAGGGTAGCTCCACTGGTG  -0.285
10. TCTCATGTAATATCCATCCTTT  -0.314
11. TCTTTCTGCACAAATACTCTTG  -0.35
12. TTGATGAGTGGACCCATCCTTG  -0.479
13. TTAGTTAATACACAAGGTCTCA  -0.528
14. TTCAGTTGTACTGCCTCTGTAA  -0.536
15. TTTGCCACTTTGACAAACCCAA  -0.698
16. TAAAAAAATGTCAATGAGCTGA  -0.73
17. TTCTTGATTAGTATCTACAAGG  -0.856
18. TTGTTAATGAAGCACGTCCCAG  -1.05
19. TTCTCTTATACTGAACGCCAAA  -1.4
20. TTCACATCATTCCACAGCGTGG  -1.5
